Measured values reported in PubChem BioAssay (NCATS).
Values joined by “and” are separate entries in the source; they are usually repeats but may differ in a detail not shown here. Identical values can stand only once. Inconclusive results are not listed. Entries that show only a call come without a potency. Active and inactive are the calls of the source. Calls come from the whole dose curve.

What was measured:
[1] = Cytotoxicity counterscreen for inhibitors of SARS-CoV-2 cell entry (AID 1645845); note: nearly all actives have a fitted effect of over 50% in size
Outline: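 Expi293F/hACE2 cells seeded overnight; cpd pin-transferred in DMSO, 1 h preincubation, + media, 48 h 37 C 5% CO2; ATPLite 1step luminescence; normalized to cells and no cells.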

[2] = Primary qHTS to identify inhibitors of SARS-CoV-2 cell entry (AID 1645846); settings: activity change, negative = inhibition: at 57.1 µM (top of the series) unless noted; note: nearly all actives have a fitted effect of over 45% in size
Outline: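 HEK293-ACE2 (Expi293F, stable hACE2), 1500 cells/well, o/n 37C; cpd 23 nL pin, 1 h; MLV-PP w/ SARS-CoV-2-S (Wuhan-Hu-1, Δ19 C-term); 48 h 37C; Bright-Glo luminescence; normalized vs S-PP and bald PP.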
Potency is the fitted concentration of half-maximal effect.

CC1(C)Cc2c(-c3ccccc3)c(-c3ccc(Cl)cc3)c(CC(=O)O)n2C1
Potency [1]: inactive
activity change, negative = inhibition [2]: -28.3%

NC(=O)c1ccc(N(C(N)=O)c2c(F)cccc2F)nc1-c1ccc(F)cc1F
Potency [1]: inactive
activity change, negative = inhibition [2]: -20.8%

CCOC(=O)[C@@H](N)CCC(=O)N[C@@H](CSCc1ccccc1)C(=O)N[C@@H](C(=O)OCC)c1ccccc1
Potency [1]: inactive
activity change, negative = inhibition [2]: 0.458%

COc1cc2c(Oc3ccc(NC(=O)C4(C(=O)Nc5ccc(F)cc5)CC4)cc3F)ccnc2cc1OCCCN1CCOCC1
Potency [1]: 31.6 µM (active)
Potency [2]: 8.91 µM (active)

CCOC(=O)c1c(C)n(C)c2ccc(O)cc12
Potency [1]: inactive
activity change, negative = inhibition [2]: -9.91%

NC(=O)C1CCCc2c1[nH]c1ccc(Cl)cc21 (stereo not given)
Potency [1]: inactive
Potency [2]: inactive

O=C1C(Cl)=C(NCCN2CCOCC2)C(=O)c2ncccc21
Potency [1]: 28.2 µM (active)
Potency [2]: 11.2 µM (active)

CN1C(=O)C(Cc2c[nH]c3ccccc23)NC1=S (stereo not given)
Potency [1]: inactive
Potency [2]: inactive

COc1cccc2cc(-c3nc(C4CCC(C(=O)O)CC4)n4ncnc(N)c34)[nH]c12 (stereo not given)
Potency [1]: inactive

O=c1[nH]c(-c2ccc(C(F)(F)F)cc2)nc2c1CSCC2
Potency [1]: inactive

COc1cc2ncn(-c3cc(OCc4ccccc4C(F)(F)F)c(C(N)=O)s3)c2cc1OC
Potency [1]: 2.51 µM (active)

CC(C)OC(=O)C1=CN(C(=O)c2ccc(F)c(F)c2)CC(C)(C)c2c1[nH]c1ccccc21
Potency [1]: inactive
activity change, negative = inhibition [2]: -3.59%

C[C@@H]1CN(CC(=O)Nc2ccc3c(c2)Cc2cccc(-c4cc(=O)cc(N5CCOCC5)o4)c2S3)C[C@H](C)O1
Potency [1]: 14.1 µM (active)

Cc1cc(C(=O)NNCc2ccccc2)no1
Potency [1]: inactive
activity change, negative = inhibition [2]: -26.2% [at 114 µM]

NC(=O)c1ccc(-c2nc(-c3ccc4c(c3)OCCO4)c(-c3ccccn3)[nH]2)cc1
Potency [1]: inactive

Cc1nnc(C(C)C)n1C1CC2CCC(C1)N2CC[C@H](NC(=O)C1CCC(F)(F)CC1)c1ccccc1 (stereo not given in full)
Potency [1]: inactive
activity change, negative = inhibition [2]: 2.02% and -27.6%

Cc1cccc(-c2nn(C(=S)Nc3ccccc3)cc2-c2ccnc3ccccc23)n1
Potency [1]: inactive
Potency [2]: inactive

CCOc1cc2ncc(C#N)c(Nc3ccc(OCc4ccccn4)c(Cl)c3)c2cc1NC(=O)/C=C/CN(C)C
Potency [1]: inactive
Potency [2]: 8.91 µM (active) and 2.51 µM (active)

Cc1ccc(C(=O)Nc2ccc(CN3CCN(C)CC3)c(C(F)(F)F)c2)cc1C#Cc1cnc2cccnn12
Potency [1]: 31.6 µM (active)
Potency [2]: 8.91 µM (active)

C=CCNC(N)=S
Potency [1]: inactive
Potency [2]: inactive

CC(=O)N[C@@H](CCC(N)=O)C(=O)O
Potency [1]: inactive
activity change, negative = inhibition [2]: -25.1%

CS(=O)(=O)Oc1ccc2c(NC(N)=O)c(C(=O)c3ccc(Cl)cc3Cl)oc2c1
Potency [1]: inactive
Potency [2]: inactive

CCCCC(CC)COC(=O)/C=C/c1ccc(OC)cc1 (stereo not given)
Potency [1]: inactive
activity change, negative = inhibition [2]: -3.29%

Clc1ccccc1CN1CCc2sccc2C1
Potency [1]: inactive
Potency [2]: inactive

Cc1ccccc1N=Nc1ccc(N=Nc2c(O)ccc3ccccc23)c(C)c1
Potency [1]: inactive
activity change, negative = inhibition [2]: -23%

C1Cc2[nH]nc(-c3nn[nH]n3)c2C1
Potency [1]: inactive
activity change, negative = inhibition [2]: 4.96%

C[C@@H](N)C(=O)O
Potency [1]: inactive
activity change, negative = inhibition [2]: -18.7%

O=C1CCCC2=C1C(c1[nH]ncc1Cl)N=C(Nc1nc3ccccc3o1)N2 (stereo not given)
Potency [1]: inactive
activity change, negative = inhibition [2]: -4.23%

CC[N+](C)(CC)CCOC(=O)C(O)(c1ccccc1)C1CCCCC1 (stereo not given)
Potency [1]: inactive
Potency [2]: inactive

CC(C)(C)C(=O)Oc1ccc2c(c1)nc(NC(=O)c1cccc([N+](=O)[O-])c1)n2CCCO
Potency [1]: inactive
activity change, negative = inhibition [2]: -6.43%
